Activity calls are given as the source filed them.
Assay: plasmodial surface anion channel blockers, osmotic lysis – cell-based, P. falciparum Indochina, OD700, 18 h, primary screen (AID 1157)
Details: P. falciparum Indochina infected erythrocytes, osmotic lysis OD700, 18 h; higher = more signal, called active from +8 up or from −8 down

z-score, inactive:
C=CCN1C(=O)[C@]2(O[C@H](CCO)[C@@H]([Si](C)(C)c3ccc(OC)cc3)[C@@H]2C)c2cc(N3C(=O)c4cccc5cccc3c45)ccc21 2.83
C[N+](C)(C)CCCCNC(=O)[C@H]1C[C@H]2C(=O)N[C@@H](Cc3ccccc3)C(=O)N2[C@H]1c1ccc(O)cc1 0.228
COC(=O)[C@@]1(Cc2ccc(F)cc2)[C@H]2c3cc(C(=O)N4CCCC4)n(Cc4cc(C)n(C)n4)c3C[C@H]2CN1C(=O)c1ccccc1 0.742
Cc1ccc(S[C@]2(C(=O)NCC(F)(F)F)CC(=O)N(C(C)C)[C@@H]2c2ccc(CO)cc2I)cc1 0.548
CO[C@H]1O[C@H](CO)[C@@H](OC(=O)Nc2ccc(Br)cc2)[C@H](OC(=O)c2cc3ccccc3[nH]2)[C@H]1OC(=O)c1cc2ccccc2[nH]1 -0.464
COc1ccc(CCNC(=O)[C@@]2(Sc3ccc(C)cc3)CC(=O)N(C3CCCCC3)[C@@H]2c2ccc(CO)cc2I)cc1 0.252
CC(C)c1ccc(NN2C(C(O)c3cc(C(F)(F)F)cc(C(F)(F)F)c3)C=CC3C(=O)N(c4ccccc4)C(=O)C32)cc1 (stereo not given) 2.32
COc1ccc([C@H]2OC[C@@H]3CC4(CC=CC4)C(=O)N32)cc1 0.136
CN1C(=O)C2C=CC(C(O)C3CC=CCC3)N(NC(=O)OC(C)(C)C)C2C1=O (stereo not given) 0.312
N#Cc1ccc(NN2C(C(O)c3c(F)cccc3Cl)C=CC3C(=O)N(c4ccccc4)C(=O)C32)cc1 (stereo not given) 1.51
CCOC(=O)C1=CCC(c2ccccc2)N(S(=O)(=O)CC[Si](C)(C)C)C1 (stereo not given) 0.561
O=C1OCCC/C=C\[C@H]2OC34C=CCN(CCN5CCOCC5)C(=O)[C@H]3N(CCCO)C(=O)[C@@H]4C12 (stereo not given in full) -0.352
COc1cc2c(cc1O)C=[N+](Cc1cccc(OC(F)(F)F)c1)CC2 -2.03
COc1ccc(C(=O)Nc2cccc(CN3C(=O)[C@]4(O[C@H](CCO)[C@@H]([Si](C)(C)c5ccc(OC)cc5)[C@@H]4C)c4ccccc43)c2)cc1 1.85
CCCCCN1CC=CC23O[C@@H]4/C=C\CCCOC(=O)C4[C@H]2C(=O)N(C(CO)C(C)C)[C@@H]3C1=O (stereo not given in full) 0.0866
O=C1O[C@H](c2ccccc2)[C@H](c2ccccc2)N2[C@H]1[C@@H](C(=O)NC[C@H](O)c1ccccc1)[C@]1(C(=O)Nc3ccccc31)[C@H]2c1ccc(OCCO)cc1 1.47
CCOC(=O)[C@H]1CC=C2CC1C(=O)N1CCC[C@@H]1[C@@H]2O[Si](C)(C)C(C)(C)C (stereo not given in full) 0.378
CCN(CC)c1ccc(N2CC=CC34O[C@@H]5/C=C\CCCOC(=O)C5[C@H]3C(=O)N(CCO)[C@@H]4C2=O)cc1 (stereo not given in full) 0.041
COCCOC(=O)N1C(=O)[C@@]2(c3cc(C#CC4=CCCCC4)ccc31)[C@H](C(=O)Nc1nc3ccccc3s1)[C@H]1C(=O)O[C@H](c3ccccc3)[C@H](c3ccccc3)N1[C@@H]2c1ccc(OCCO)cc1 1.59
CN1C(=O)C2C=CC(C(O)c3ccc(I)cc3)N(N3CCCCC3)C2C1=O (stereo not given) 0.701
CC1CC/C=C\[C@H]2OC34C=CCN(c5ccc(Cl)cc5)C(=O)[C@H]3N(CCO)C(=O)[C@]4(C)C2C(=O)O1 (stereo not given in full) 0.382
COCCOC(=O)N1C(=O)[C@@]2(c3cc(C#Cc4ccc(OC)cc4)ccc31)[C@H](c1ccc(O)cc1)N1[C@H](c3ccccc3)[C@H](c3ccccc3)OC(=O)[C@H]1[C@@H]2C(=O)NC[C@H](O)c1ccccc1 0.532
COc1ccc([Si](C)(C)[C@H]2[C@H](CCn3cc([C@H](O)c4ccccc4)nn3)O[C@@]3(C(=O)N(Cc4cccc(N5CCOC5=O)c4)c4ccccc43)[C@@H]2C)cc1 1.4
CN1C(=O)C2C=CC(C(O)C3=C[C@H]4C[C@@H](C3)C4(C)C)N(Nc3ccccc3)C2C1=O (stereo not given in full) 0.852
CC(=O)NCCCC[C@@H]1NC(=O)[C@@H]2C[C@H](C(=O)NCCCCN(C)C)[C@H](c3cccc(OCCO)c3)N2C1=O 0.105
COc1ccc(CCNC(=O)[C@@]2(C)c3ccccc3C(=O)N(Cc3cc(F)cc(C(F)(F)F)c3)[C@H]2c2ccc(CO)cc2)cc1 0.526
C=CCOC(=O)[C@H]1[C@@H]2C(=O)O[C@@H](c3ccccc3)[C@@H](c3ccccc3)N2[C@@H](c2ccc(OCCOC(=O)[C@@H]3C[C@@H]4C(=O)N[C@@H](CCCC[N+](C)(C)C)C(=O)N4[C@@H]3c3ccc(O)cc3)cc2)[C@]12C(=O)Nc1ccccc12 -1.58
O=C1OCCC/C=C\[C@H]2OC34C=CCN(Cc5ccccc5)C(=O)[C@H]3N(CCCCCCO)C(=O)[C@@H]4C12 (stereo not given in full) 0.524
C=C(CCCC)C(=O)CC[C@H](OC(C)=O)c1cccc(OCCO)c1 -1.85
CC(C)N1C(=O)[C@@]2(Cc3ccccc31)c1ccccc1C(=O)N(C1CCCCC1)[C@H]2c1ccc(CO)cc1 0.378
COCCOC(=O)N1C(=O)[C@@]2(c3cc(C#CC4(O)CCCCCC4)ccc31)[C@H](c1ccc(O)cc1)N1[C@H](c3ccccc3)[C@H](c3ccccc3)OC(=O)[C@H]1[C@@H]2C(=O)Nc1nc2ccccc2s1 1.39
O=C1O[C@@H](c2ccccc2)[C@@H](c2ccccc2)N2[C@@H](c3ccccc3OCCO)[C@]3(C(=O)Nc4ccc(C#CC5=CCCCC5)cc43)[C@@H](C(=O)Nc3nc4ccccc4s3)[C@H]12 1.83
C=CCOC(=O)[C@@H]1[C@H]2C(=O)O[C@H](c3ccccc3)[C@H](c3ccccc3)N2[C@H](c2ccc(OCCOC(=O)[C@@H]3C[C@@H]4C(=O)N5CCC[C@H]5C(=O)N4[C@@H]3c3ccc(O)cc3)cc2)[C@@]12C(=O)Nc1ccc(I)cc12 -1.31
C=CCNC(=O)[C@H]1[C@@H]2C(=O)O[C@@H](c3ccccc3)[C@@H](c3ccccc3)N2[C@@H](c2ccc(OCCO)cc2)[C@]12C(=O)N(C(=O)OCCOC)c1ccccc12 0.759
COc1ccc(C(=O)O[C@H]2CC[C@]3(C)C4=C(CCC3C2(C)C)[C@]2(C)CC[C@H]([C@H](C)CCCC(C)C)[C@@]2(C)CC4)cc1 (stereo not given in full) -1.6
